Calls of active or inactive are those of the source.
Experiment: splicing luciferase reporter signal modulators, primary screen, spliceosome inhibition project, cell-based, HEK293, splice +/- reporter (AID 1101);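 further: HEK293 cells carrying a splicing-competent luciferase reporter gene; test concentration not given here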
Conditions: luminescence, 24 h, higher = more signal, called active from +8 up or from −8 down

z-score, inactive:
C=CCNC(=O)[C@H]1[C@@H]2C(=O)O[C@@H](c3ccccc3)[C@@H](c3ccccc3)N2[C@@H](c2ccc(O)cc2)[C@]12C(=O)N(C(=O)OCCOC)c1ccc(C#Cc3ccc(OC)cc3)cc12 -0.294
O=C1OC[C@@H](c2ccccc2)n2cc(/C=C/c3ccccc3)cc21 -1.55
COc1c(C)cc(-c2nc(-c3ccccc3)c3c(c2C)CO[Si]3(C(C)C)C(C)C)cc1C -0.394
C=C(CCCC)/C(=C/C[C@@H](OC(C)=O)c1cccc(OCCO)c1)c1cc(C(=O)OC)ccc1OC -0.509
CC1CC/C=C\[C@H]2OC34C=CCN(C(C)C)C(=O)[C@H]3N(C(C)CO)C(=O)[C@@H]4C2C(=O)O1 (stereo not given in full) -0.789
CCCCC(=C=CC[C@@H](O)c1ccc(OCCO)cc1)CCO -0.755
COc1ccc(C(=O)Nc2ccc(CN3C(=O)[C@]4(O[C@H](CC(=O)N(CCO)Cc5ccccc5)[C@@H]([Si](C)(C)c5ccc(OC)cc5)[C@@H]4C)c4ccccc43)cc2)cc1 -1.88
COC(=O)[C@@]1(Cc2ccc(F)cc2)[C@H]2c3cc(C(=O)N(C)C)n(Cc4ccc(C(F)(F)F)nc4)c3C[C@H]2CN1C(=O)c1ccccc1 -0.622
O=C(NCCN1CCOCC1)[C@@H]1c2ccccc2C(=O)N(CC23CC4CC(CC(C4)C2)C3)[C@H]1c1ccc(CO)cc1 0.507
CO[C@H]1O[C@H](CO)[C@@H](OC(=O)Nc2cccc(F)c2)[C@H](OC(=O)Nc2ccc3c(c2)OCO3)[C@@H]1OC(=O)Nc1ccc2c(c1)OCO2 -1.13
CN(C)CCCCCCNC(=O)[C@@H]1C[C@@H]2C(=O)N[C@@H](CCCC[N+](C)(C)C)C(=O)N2[C@@H]1c1cccc(OCCO)c1 -1.52
CN(C)C(=O)[C@]1(CCS(=O)(=O)c2ccccc2)N=C(c2ccc(OCCCO)cc2)O[C@@H]1c1ccccc1CN=[N+]=[N-] -0.153
CN1C(=O)C2C=CC(C(O)c3ccc([N+](=O)[O-])cc3)N(Nc3ccccc3)C2C1=O (stereo not given) 0.293
CCOC(=O)C[C@H]1[C@H](OC(=O)c2ccccc2-c2ccccc2)[C@@H](NC(=O)CC(C)C)c2cc(OCCCO)ccc2N1C(=O)c1ccccc1 -0.739
O=C1C2C=CC(C(O)C3CC=CCC3)N(Nc3ccc([N+](=O)[O-])cc3)C2C(=O)N1c1ccccc1 (stereo not given) 0.809
COc1cccc(C)c1NC(=O)O[C@H]1[C@H](OC(=O)Nc2ccc3c(c2)OCO3)[C@H](OC(=O)Nc2ccc3c(c2)OCO3)[C@@H](OC)O[C@@H]1CO -0.316
CC(C)(C)OC(=O)CC[C@]1(C(N)=O)N=C(c2ccc(OCCCO)cc2)O[C@H]1c1ccccc1N=[N+]=[N-] -1.24
C=CCN1C(=O)[C@]2(O[C@H](CCO)[C@@H]([Si](C)(C)c3ccc(OC)cc3)[C@@H]2C)c2cc(N3C(=O)c4ccccc4Oc4ccccc43)ccc21 -1.38
C=C(/C=C\CNS(=O)(=O)c1ccc(C)cc1)[C@H](O)[C@H]1CCCN1S(=O)(=O)c1ccccc1[N+](=O)[O-] -0.465
COC(=O)[C@@]1(Cc2ccc(F)cc2)[C@H]2c3cc(C(=O)N4CCCC4)n(C[C@H](O)CO)c3C[C@H]2CN1C(=O)c1ccccc1 0.749
O=C1O[C@H](c2ccccc2)[C@H](c2ccccc2)N2[C@H]1[C@@H](C(=O)O)[C@]1(C(=O)Nc3ccccc31)[C@H]2c1ccc(OCCO)cc1 -0.749
COc1ccc(CCNC(=O)[C@@H]2c3ccccc3C(=O)N(C(C)C)[C@H]2c2ccc(CO)cc2)cc1 0.109
O=C1O[C@@H](c2ccccc2)[C@@H](c2ccccc2)N2[C@@H](c3ccc(OCCO)cc3)[C@]3(C(=O)Nc4ccc(C#CC5=CCCCC5)cc43)[C@@H](C(=O)Nc3nc4ccccc4s3)[C@H]12 -0.61
C=C(COC)C(=O)CC[C@@H](OC(=O)c1ccccc1-c1ccccc1C(=O)O)c1ccccc1OCCO -0.14
CCOC(=O)C[C@H]1[C@H](OC(=O)Cc2ccc3c(c2)OCO3)[C@@H](NC(=O)CC(C)C)c2cc(OCCCO)ccc2N1C(=O)c1ccc2ccccc2n1 -0.881
COC(=O)Cn1c(C(=O)N(C)C)cc2c1C[C@H]1CN(C(=O)c3ccccc3)[C@@](Cc3ccccc3)(C(=O)OC)[C@@H]21 -0.332
C[C@@]1([C@@H](NS(=O)(=O)c2cccc3cccnc23)c2ccc(-c3ccccc3)cc2)C[C@H]1C1CCCCC1 -1.19
COCCOC(=O)N1C(=O)[C@@]2(c3cc(C#CCC(C(=O)OC)C(=O)OC)ccc31)[C@H](C(N)=O)[C@H]1C(=O)O[C@H](c3ccccc3)[C@H](c3ccccc3)N1[C@@H]2c1ccccc1OCCO -1.32
CN1C(=O)C2CC=C(C3=CCO[C@@H]3[C@H]3CCCN3S(=O)(=O)c3ccccc3[N+](=O)[O-])CC2C1=O (stereo not given in full) 0.129
COc1cccc(C)c1NC(=O)O[C@H]1[C@H](OC(=O)Nc2ccccc2)[C@@H](OC(=O)Nc2ccccc2)[C@@H](OC)O[C@@H]1CO 0.449
COCCCNC(=O)[C@@]1(c2ccc([N+](=O)[O-])cc2)CC(=O)N(C2CCCCC2)[C@@H]1c1ccc(CO)cc1I -1.1
CO[C@H]1O[C@H](CO)[C@@H](OC(=O)Nc2cccc(F)c2)[C@H](OC(=O)c2cc3ccccc3[nH]2)[C@H]1OC(=O)c1cc2ccccc2[nH]1 -1.57
C=C(COC)/C(=C/C[C@@H](OC(C)=O)c1cccc(OCCO)c1)c1cnc2ccccc2c1 -0.302
CCCC[C@@H](O)C1=C(C)Cn2c(=O)n(-c3ccccc3)c(=O)n2[C@H]1CO -1
CCCCC(=C=CC[C@@H](O)c1ccccc1OCCO)C[C@@H](O)c1ccccn1 -0.0777
